An excerpt weighted towards active compounds, which were near 18% of everything screened.
IL1B secr inh: inhibitors of inflammasome signaling (IL-1 beta secretion); THP-1 LPS/ATP IL-1B secretion, AlphaLISA, 16 h; hits give low values; activity change, % at 57.5 µM; hit rate 4.7% among 360,000; AID 743279; in the data active means activity change below about -50%; inconclusive means mostly about -30% to -49%; further: on the % scale 0 is the no-effect control and ±100 the full control effect
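THP-1 cells pretreated 1 hr with compounds (up to 57.5 uM final), then stimulated with LPS (250 ng/mL final) plus ATP (1.25 mM final); secreted IL-1B measured by AlphaLISA after 16 hr, decreased signal indicating inhibition.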
DT40 TDP1 CPT: growth inhibition of DT40 Tdp1-/-;hTDP1 cells with camptothecin (screen for TDP1 inhibitors); chicken DT40 Tdp1-/-;hTDP1 cells + 20 nM CPT, ATP luminescence, 48 h; Potency, µM (doses to about 46.2 µM), without a hit: top-dose activity change, negative = growth inhibition, usual class: inhibitors; hit rate 12% among 420,000; AID 686979; further: potency means the concentration at half of the fitted maximal effect; on the % scale 0 is the no-effect control and ±100 the full control effect; nearly all actives have a fitted effect of over 55% in size
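Chicken DT40 Tdp1-/- cells complemented with human TDP1, 400 cells/well, exposed to compounds plus 20 nM camptothecin for at least 48 h at 37 C; viability read as ATP content by CellTiter-Glo luminescence.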
TDP1 cell noCPT: qHTS for Inhibitors of human tyrosyl-DNA phosphodiesterase 1 (TDP1): qHTS in cells in absence of CPT; DT40 Tdp1-/- hTDP1 cells, no CPT, ATP luminescence, 48 h; Potency, µM (titrated, usually from 46.2 µM), for inactives: at the highest dose activity change, negative = growth inhibition, most hits filed as inhibitors; hit rate 15% among 420,000; further: potency means the concentration at half of the fitted maximal effect; on the % scale 0 is the no-effect control and ±100 the full control effect; nearly all actives have a fitted effect of over 55% in size
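Seeded 400 DT40-hTDP1 cells/well (vehicle DMSO, no 20 nM CPT); pinned compounds; ≥48 hr at 37 °C; CellTiter-Glo luminescence as viability measure.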
TGFb SMAD3 inh: TGF-b pathway inhibition; HepG2 CAGA-GFP TGF-b/SMAD3 reporter, GFP fluorescence, 18 h; TGF-beta stimulated, 500 pg/mL final; Potency, µM (doses to about 46.1 µM), for the others: top-dose activity, negative = inhibition, usual class: inhibitors; hit rate 1.2% among 410,000; further: potency means the concentration at half of the fitted maximal effect; on the % scale 0 is the no-effect control and ±100 the full control effect; nearly all actives have a fitted effect of over 65% in size
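Read-out: total well GFP (ex488/em500-530) summed from mean per-cell fluorescence. Cells: HEPG2 CAGA-GFP, 1% FBS DMEM, 18 h at 37 degrees C with 500 pg/mL final TGF-beta. Unstimulated wells served as the full-inhibition control; stimulated DMSO wells = 0%.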
TDP1 block: blocks human tyrosyl-DNA phosphodiesterase 1. Q9NUW8. recombinant TDP1, AlphaScreen DNA substrate cleavage. Potency, µM (series often up to 130 µM), without a hit: at the top dose activity change, negative = inhibition, most hits filed as inhibitors. hit rate 0.28% among 350,000; further: potency means the concentration at half of the fitted maximal effect; on the % scale 0 is the no-effect control and ±100 the full control effect; nearly all actives have a fitted effect of over 40% in size
Target sequence (Q9NUW8 whole entry, looked up): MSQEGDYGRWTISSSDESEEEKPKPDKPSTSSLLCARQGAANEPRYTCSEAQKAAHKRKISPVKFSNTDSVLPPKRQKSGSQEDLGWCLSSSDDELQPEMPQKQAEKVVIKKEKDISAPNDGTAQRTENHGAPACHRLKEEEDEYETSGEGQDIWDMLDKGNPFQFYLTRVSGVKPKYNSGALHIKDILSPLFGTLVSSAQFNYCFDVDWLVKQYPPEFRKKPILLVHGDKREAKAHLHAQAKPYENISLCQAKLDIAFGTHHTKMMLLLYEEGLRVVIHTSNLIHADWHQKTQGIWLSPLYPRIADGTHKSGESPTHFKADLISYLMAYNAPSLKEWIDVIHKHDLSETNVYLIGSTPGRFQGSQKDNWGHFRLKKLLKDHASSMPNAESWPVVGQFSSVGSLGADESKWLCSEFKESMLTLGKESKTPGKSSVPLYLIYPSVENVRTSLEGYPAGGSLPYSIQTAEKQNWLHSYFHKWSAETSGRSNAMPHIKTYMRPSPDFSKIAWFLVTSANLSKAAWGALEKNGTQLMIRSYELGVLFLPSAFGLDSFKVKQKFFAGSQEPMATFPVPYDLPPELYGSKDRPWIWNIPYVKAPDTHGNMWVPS
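E. coli-derived human Tdp1, 1 nM final. Cpd preinc 15 min RT; substrate 15 nM final, 5 min RT; AS bead mix 10 ug/ml final, 10 min RT. Signal loss = tyrosine-FITC cleavage. No-enzyme wells = max signal.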
HepG2 viability: counter-screen for TGF-b inhibitors: cytotoxicity in HepG2 cells; HepG2 CAGA-GFP viability, ATP luminescence, 18 h; Potency, µM (doses to about 46.1 µM), inactives show top-dose activity change, negative = cytotoxicity, usual class: cytotoxic; hit rate 0.76% among 410,000; AID 588856; further: potency means the concentration at half of the fitted maximal effect
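HepG2 CAGA-GFP cells (1000/well, DMEM with 1% FBS) received compound, then TGF-beta at 500 pg/mL final, and were incubated 18 hours at 37 degrees C. Viability was read by CellTiter-Glo luminescence. Media-only wells were set as complete cell-killing and DMSO as no toxicity.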
An asterisk follows results filed as active; ! = not active in a repeat; [ ] = another dose, or the depositor's remark. Unless noted, the call rests on the fitted dose curve; in most records, active means well fitted curve in the direction sought with a large enough effect; inconclusive means small, poorly fitted or top-dose-only effect, or another doubt; inactive means no such curve, though single readings can be large; an effect the other way counts as inactive or inconclusive.

Results for COc1cccc2c1cc([N+](=O)[O-])c1c(C(=O)O)cc3c(c12)OCO3 ?
IL1B secr inh: -58*; DT40 TDP1 CPT: 18µM*!; TDP1 cell noCPT: 12µM*!; TGFb SMAD3 inh: -18%; TDP1 block: 0%; HepG2 viability: -19%

What do the screens show for `CCOC(=O)c1cccc(-[n+]2c(-c3ccccc3)cc(-c3ccccc3)cc2-c2ccccc2)c1`?
IL1B secr inh: -67*; DT40 TDP1 CPT: 1.6µM*; TDP1 cell noCPT: 1.6µM*; TGFb SMAD3 inh: inconclusive; HepG2 viability: -13%

Results for Cc1cccc(CN2CCN(Cc3ccc(Cl)cc3)CC2)c1 ?
IL1B secr inh: inconclusive; DT40 TDP1 CPT: inconclusive; TDP1 cell noCPT: 21µM*; TGFb SMAD3 inh: inconclusive; TDP1 block: -4%; HepG2 viability: -37%

What do the screens show for `C=CCN1C(=O)NC(=O)C(Cc2ccc(OC)c(OC)c2)C1=O` (stereo unspecified)?
IL1B secr inh: -11; DT40 TDP1 CPT: -4%; TDP1 cell noCPT: -24%; TGFb SMAD3 inh: -20%; TDP1 block: -3%; HepG2 viability: 1%

How did CCN(CC)C(=O)c1ccc(NC(=O)Nc2ccccc2F)cc1 do in these assays?
IL1B secr inh: -15; DT40 TDP1 CPT: 4.6µM*; TDP1 cell noCPT: 9.2µM*; TGFb SMAD3 inh: -11%; TDP1 block: 2%; HepG2 viability: 3%

How did c1ccc(CCN2CCC(N3CCN(c4ccccc4)CC3)CC2)cc1 do in these assays?
IL1B secr inh: 0; DT40 TDP1 CPT: 2%; TDP1 cell noCPT: -14%; TGFb SMAD3 inh: 16%; TDP1 block: 6%; HepG2 viability: 3%

How did COc1ccc(CN2CCCC(C(=O)c3ccc(Cl)cc3)C2)c(OC)c1 (stereo unspecified) do in these assays?
IL1B secr inh: -68*; DT40 TDP1 CPT: inconclusive; TDP1 cell noCPT: 18µM*; TGFb SMAD3 inh: -24%; HepG2 viability: -30%

What do the screens show for `CC(=O)C1C(N2CC2)CC2C3CCC4=CC(=O)CCC4(C)C3CCC21C` (stereo unspecified)?
IL1B secr inh: -61*; DT40 TDP1 CPT: 7.3µM*; TDP1 cell noCPT: 12µM*; TGFb SMAD3 inh: -10%; HepG2 viability: -11%

Results for CC(=O)c1cccc(-c2ccnc3c2CC(C(=O)NCCc2ccccc2)O3)c1 (stereo unspecified) ?
IL1B secr inh: 93; DT40 TDP1 CPT: 4.6µM*; TDP1 cell noCPT: 3.7µM*; TGFb SMAD3 inh: -16%; HepG2 viability: -29%

Results for CC(C(O)c1ccccc1)N(C)CCOC(c1ccccc1)c1ccccc1 (stereo unspecified) ?
DT40 TDP1 CPT: 12µM*; TDP1 cell noCPT: 15µM*

How did Nc1ccc2ccc3cccc[n+]3c2c1 do in these assays?
IL1B secr inh: 39; DT40 TDP1 CPT: inconclusive; TDP1 cell noCPT: -11%; TGFb SMAD3 inh: 73%; HepG2 viability: 8%

How did CC(C)Oc1ccc(CNC(=O)C2CCCN(S(=O)(=O)c3ccc4c(ccn4C)c3)C2)cc1 (stereo unspecified) do in these assays?
DT40 TDP1 CPT: 21µM*; TDP1 cell noCPT: 21µM*; TGFb SMAD3 inh: -1%; TDP1 block: 4%; HepG2 viability: 1%

How did COCCNC(=O)c1c(NC(=O)c2ccco2)n(Cc2ccccc2)c2nc3ccccc3nc12 do in these assays?
IL1B secr inh: -8; DT40 TDP1 CPT: inconclusive; TDP1 cell noCPT: 21µM*; TGFb SMAD3 inh: 18%; TDP1 block: 0%; HepG2 viability: 7%

How did O=C(NCCN1CCOCC1)c1ccc(Cl)nc1Cl do in these assays?
IL1B secr inh: -9; DT40 TDP1 CPT: -8%; TDP1 cell noCPT: -2%; TGFb SMAD3 inh: 22%; TDP1 block: 8%; HepG2 viability: 20%

What do the screens show for `CC[C@H](OC(C)=O)C(C[C@H](C)N(C)C)(c1ccccc1)c1ccccc1`?
DT40 TDP1 CPT: inconclusive; TDP1 cell noCPT: 23µM*; TGFb SMAD3 inh: 10%; TDP1 block: 7%; HepG2 viability: -30%

How did C=CCc1cc(C)ccc1OCCCC(C(=O)OCC)C(=O)OCC do in these assays?
IL1B secr inh: 1; DT40 TDP1 CPT: -26%; TDP1 cell noCPT: inconclusive; TGFb SMAD3 inh: -12%; TDP1 block: -1%; HepG2 viability: -15%

What do the screens show for `CCN(CC)/[N+]([O-])=N/O`?
DT40 TDP1 CPT: -9%; TDP1 cell noCPT: -13%; TDP1 block: 7%[56.1 µM]

Results for O=c1[nH]sc2cc(F)ccc12 ?
IL1B secr inh: -108*; DT40 TDP1 CPT: 1.8µM*; TDP1 cell noCPT: 2.3µM*; TGFb SMAD3 inh: inconclusive; TDP1 block: 6%; HepG2 viability: 1%

What do the screens show for `COc1cccc(Cn2c(-c3cccs3)noc2=O)c1`?
IL1B secr inh: -19; DT40 TDP1 CPT: -11%; TDP1 cell noCPT: inconclusive; TGFb SMAD3 inh: 1%; TDP1 block: 12%; HepG2 viability: -23%

How did O=Cc1cn(Cc2ccc(F)cc2)c2ccccc12 do in these assays?
IL1B secr inh: 14; DT40 TDP1 CPT: -21%; TDP1 cell noCPT: inconclusive; TGFb SMAD3 inh: 0.71µM*; TDP1 block: 3%; HepG2 viability: -43%

Results for O=C1CC(N2CCC(n3c(=O)[nH]c4ccccc43)CC2)C(=O)N1Cc1ccccc1 (stereo unspecified) ?
IL1B secr inh: -12; DT40 TDP1 CPT: -4%; TDP1 cell noCPT: -10%; TGFb SMAD3 inh: 8%; TDP1 block: 7%; HepG2 viability: -10%

Results for COc1ccc(OCC(=O)N2CCCC(N3CCN(c4ccccc4C)CC3)C2)cc1 (stereo unspecified) ?
IL1B secr inh: -16; DT40 TDP1 CPT: 16µM*; TDP1 cell noCPT: 21µM*; TGFb SMAD3 inh: 0%; TDP1 block: 5%; HepG2 viability: -26%

Results for Cc1cc(Cl)ccc1C(=O)C1CCCN(C2CCSCC2)C1 (stereo unspecified) ?
IL1B secr inh: -28; DT40 TDP1 CPT: 26µM*; TDP1 cell noCPT: 21µM*; TGFb SMAD3 inh: 12%; TDP1 block: 3%; HepG2 viability: -6%

Results for CCOc1ccc(C(=O)Nc2cc(NC(=O)c3ccco3)ccc2OC)cc1Br ?
DT40 TDP1 CPT: inconclusive; TDP1 cell noCPT: inconclusive; TGFb SMAD3 inh: 6%; TDP1 block: -2%; HepG2 viability: 2%

Results for CC(=O)O/C(=C1\CC2C3CC=C4CC(OC(C)=O)CCC4(C)C3CCC2(C)C1=O)C(F)(F)F (stereo unspecified) ?
IL1B secr inh: 33; DT40 TDP1 CPT: 4.6µM*; TDP1 cell noCPT: 3.7µM*; TGFb SMAD3 inh: -11%; HepG2 viability: -22%
